High-throughput results deposited in PubChem by several laboratories.
In the library only some 4.1% were active in any assay of this set; here they are far more common.
LMP1 NFkB inh: EBV LMP1-driven NF-kappaB luciferase reporter inhibitors, primary screen, cell-based, luminescence, single point; LMP1-induced NF-kappaB luciferase reporter cells; inhibition, % at 12.5 µM; hit rate 0.69% among 350,000; AID 504558, 2011; in the data active = inhibition above about 41%; inconclusive = no clear call, values can overlap the other calls;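 note: 0% = neutral control wells and 100% = reference inhibitor control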
TROY signal inh: inhibitors of TROY-driven NF-kB signaling, primary screen, Q293 LMP1-TROYcd cells, NF-kB luciferase, uHTS. Q293 LMP1-TROYcd NF-kB luciferase reporter, 4 h. hit rate 0.98% among 360,000. inhibition, % at 10 µM;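 active = compounds whose plate-normalised and pattern-corrected inhibition of the luciferase reporter signal at the single screening dose is 50% or more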
Peg3 prom inh: Peg3 promoter-driven luciferase inhibitors, primary screen, cell-based, HeLa, luciferase luminescence. HeLa PEG-Prom luciferase reporter, overnight. inhibition, % at 20 µM. hit rate 1.7% among 360,000. AID 588405, 2011;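 active = inhibition of at least 50% at 20 µM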
Shn3 3UTR inh: reduction of Shn3 3'UTR firefly luciferase signal, primary screen, Schnurri-3 inhibitor project, cell-based, Clone20 osteoblasts, set 2 | Clone20 osteoblast Shn3 3'UTR firefly luciferase, 24 h | inhibition, % at 12.5 µM | hit rate 0.52% among 360,000;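 active = mean inhibition of at least 75% with every replicate also reaching 75%; inconclusive = mean inhibition at least 75% but some replicate below; inactive = mean inhibition below 75%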;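 note: 0% = median of neutral control wells and 100% = pilot-screen positive control compound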
TRPM1 prom inh: inhibitors of MITF-dependent TRPM1 promoter reporter, primary screen, cell-based, SK-MEL-5, single point, luciferase; SK-MEL-5 TRPM1 promoter luciferase, 24 h; inhibition, % at 12.5 µM; hit rate 0.83% among 330,000;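 active = mean inhibition across replicates of 60% or more, whatever share of single replicates reaches that level; inconclusive = some that reach 60%, reason not given; inactive = mean inhibition across replicates below 60%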
TWEAK-Fn14 inh: inhibitors of TWEAK-Fn14 signaling, primary screen, luciferase reporter cells, uHTS. TWEAK-stimulated Fn14 reporter cells, luciferase luminescence, 8 h. inhibition, % at 10 µM. hit rate 2% among 360,000. AID 1159606, 2016; in the data active = inhibition above about 50%
Numbers without * were called inactive; u = inconclusive; x = no result shown.

SMILES	LMP1 NFkB inh	TROY signal inh	Peg3 prom inh	Shn3 3UTR inh	TRPM1 prom inh	TWEAK-Fn14 inh
COC(=O)c1cc(CSc2nc3ccc(C)cc3[nH]2)oc1C	11.4	x	-63.4	41.4	9.7	91.5*
CC1CCC2(CC1)NC(=O)N(CC(=O)NC(=O)Nc1ccc3c(c1)OCCO3)C2=O (stereo unspecified)	-10.5	30.9	-7.6	1.6	-13.9	50.0*
C=CCNc1nc(NCc2cccc(OC)c2)c2sc(-c3ccccc3)cc2n1	x	-43.5	-26.8	4.0	x	-16.6
CCN(c1ccccc1)S(=O)(=O)c1cnc[nH]1	-11.8	-15.0	-1.6	3.3	2.8	1.2
CN(C)C(=O)c1cccc(-c2cnc3c(NC=O)cc(-c4ccccc4Cl)cn23)c1	x	31.7	28.0	-5.9	x	44.5
Cc1ccc(C(=O)Nc2nc(C(N)Cc3ccc(C(F)(F)F)cc3)cs2)cc1 (stereo unspecified)	x	14.0	96.2*	16.2	x	-17.9
COc1ccc2nc(Nc3sc4c(c3C(N)=O)CCCC4)sc2c1	-34.4	57.8*	-127.7	-67.7	-50.1	42.1
CSc1ncnc2c1ncn2CCCNC1CCN(Cc2ccccc2)CC1	-0.4	-6.7	8.7	-10.0	x	-24.6
COc1ccc(OC)c2sc(N3CCc4ccccc4C3)nc12	5.2	-24.1	-83.2	-12.6	-33.0	-16.0
O=[N+]([O-])c1ccc(Sc2nc3ccccc3o2)c([N+](=O)[O-])c1	15.1	23.0	96.9*	97.9*	86.7*	57.6*
Cc1cc(C)nc(NC(=O)CN2C(=O)c3ccccc3S2(=O)=O)n1	-2.6	15.6	3.3	-4.3	1.2	-9.0
Cc1ccc(-c2cc(C(=O)N3CCOCC3)no2)cc1	39.0	67.4*	-7.7	9.0	28.1	85.6*
O=C(CCC(=O)OCC(F)(F)C(F)F)Nc1ccc(Cl)cc1	0.4	7.5	63.4*	-9.3	-1.8	4.3
CCn1c2ccccc2c2cc(/C=N/NC(=O)c3ccncc3)ccc21	u	38.9	62.4*	14.3	4.2	18.4
CCCCCCOc1ccc(/C(C)=N/NC2=NCCN2)cc1[N+](=O)[O-]	-39.0	5.9	111.2*	-11.1	33.6	-50.5
O=C(CCNC(=O)c1ccc([N+](=O)[O-])cc1)Nc1ccc(F)c(F)c1F	-0.1	9.1	-6.2	-6.4	-4.6	-4.7
CC1(C)CSC(C)(C)C(=O)N1	10.9	-6.5	24.6	1.9	-5.6	21.0
Cc1ccc(C(=O)N2C(=S)C(c3ccc(F)cc3)=NC23CCN(C)CC3)cc1	17.6	-4.7	90.0*	75.1	51.1	49.7
Clc1cccc(Nc2ncnc3ccc(Br)cc23)c1	-0.2	42.4	10.2	22.7	15.0	63.1*
COCCN(CC(=O)NCc1ccc(OC)cc1)C(=O)CCC(=O)Nc1nccs1	-2.3	5.2	-2.5	-5.4	5.4	5.9
O=C1N/C(=N/N=C/c2ccccc2)SC1(c1ccccc1)c1ccccc1	6.2	-1.9	11.8	-3.7	2.0	-6.3
O=C(c1ccc(F)cc1F)N1CCCc2ccccc21	0.6	-2.9	-1.5	-1.2	8.9	-9.1
CCCCC1C(=O)N(c2ccccc2)N(c2ccccc2)C1=O	10.1	2.9	-13.8	-10.9	-2.4	15.2
CNC(=O)c1sc(N2N=C3/C(=C/c4ccccc4)CCCC3C2c2ccccc2)nc1C (stereo unspecified)	12.4	30.0	1.8	33.7	2.5	58.4*
O=C(COc1ccc(/C=N/NC(=O)c2cc3ccccc3o2)cc1Br)Nc1ccccc1	6.1	40.1	99.1*	36.5	93.2*	-15.5
SMILES	LMP1 NFkB inh	TROY signal inh	Peg3 prom inh	Shn3 3UTR inh	TRPM1 prom inh	TWEAK-Fn14 inh
Cc1ccc(N2CCCCn3c2nc2c3c(=O)n(CC(=O)O)c(=O)n2C)cc1	55.5*	-13.4	13.1	6.3	11.0	-7.2
N#CC(C#N)=C1C=CC=CN1/C(=C\c1ccco1)C(=O)c1ccc(-c2ccccc2)cc1	-31.7	32.4	109.6*	15.8	72.7*	88.5*
CS(=O)(=O)c1ccc(Cl)c(NC(=O)C2CCCN(C(=O)c3ccc(Cl)cc3)C2)c1 (stereo unspecified)	-0.9	-2.3	6.8	-1.9	-6.6	2.8
COc1ccc(-c2cc(C(=O)N3CCN(c4ccccc4)CC3)no2)cc1	-23.4	38.1	-323.8	-41.1	-51.6	50.0*
COc1ccc(-n2c(O)c(/C=C3\C=Nc4ccccc43)c(=O)[nH]c2=O)cc1	1.0	-1.2	15.6	-0.9	1.9	13.4
Cc1[nH]nc2c1-c1nc3ccccc3nc1C(C)(C)C2	-31.5	32.9	22.4	88.6*	41.5	45.5
C#CCOc1coc(COC(=O)c2ccccc2)cc1=O	-7.4	-15.8	-21.9	-28.5	-3.4	-9.4
Cc1ccccc1N1CCN(C2=NC(=O)/C(=C\c3cccs3)S2)CC1	-1.5	21.7	-99.4	6.8	-23.8	-8.0
COc1cccc(CC(=O)NNC(=O)c2ccc3c(c2)OCO3)c1	45.3*	6.5	10.6	10.1	-2.2	4.0
O=C(O)CSc1cc(NS(=O)(=O)c2cccc([N+](=O)[O-])c2)c2ccccc2c1O	26.5	61.5*	2.9	56.7	75.8*	90.7*
Cc1c(CNC(=O)C2CCC(=O)N(CCc3ccccc3)C2)cnn1C (stereo unspecified)	1.9	3.5	5.8	1.6	4.1	8.2
Cc1ccc(-n2c(O)c(/C=C3/C(c4ccccc4)=Nc4ccccc43)c(=O)[nH]c2=O)cc1	-12.2	-23.1	-49.9	-16.3	-5.6	70.6*
CCOc1ccc(S(=O)(=O)N2CCC(C(=O)N3CCN(c4ccccc4F)CC3)CC2)cc1C	0.3	16.1	24.9	14.8	29.5	4.1
Cc1nc2c(c(=O)c3ccccc3n2C)c(=O)n1C1CCCCCC1	-4.5	-30.2	-95.1	-19.1	-36.0	-11.2
O=C(COC(=O)c1cc([N+](=O)[O-])ccc1N1CCOCC1)Nc1ccc(Cl)cn1	-26.7	4.7	53.2*	-18.0	-13.6	3.7
N#C/C(=C(/O)c1ccc([N+](=O)[O-])o1)c1nc2ccccc2[nH]1	-3.0	50.0*	76.7*	10.5	87.5*	28.5
CC1=NOC(=O)/C1=C\c1ccc(-c2cc(Cl)ccc2Cl)o1	13.8	1.6	101.2*	94.4*	98.8*	101.2*
O=C(CNc1ccc2ccccc2c1)N/N=C/c1ccc([N+](=O)[O-])o1	-12.4	21.5	-19.7	5.8	58.7	17.4
CCOC(=O)N1CCN(C(=O)c2cccc(S(=O)(=O)Nc3ccc(Br)cc3)c2)CC1	5.4	6.8	12.1	-8.0	-5.1	-1.6
